Source: PubChem BioAssay (National Center for Advancing Translational Sciences (NCATS))
The list is not random: actives were taken first. Their share in the collection is about 3.6%.
GPR32 ag = qHTS for Agonists of Human Resolvin D1 Receptor DRV1; Probable G-protein coupled receptor 32 (Homo sapiens), O75388; CHO-K1 GPR32 beta-arrestin PathHunter luminescence, 90 min; zero percent set by DMSO-only wells; activation, % at 76.9 µM; 2.5% of 48,000 active; AID 1346428, 2018;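 active = activation of at least 60% and not above a set upper limit, about 1 call in 100 departs from these limits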; also: 0% is about no effect
Target sequence (O75388 whole entry, looked up): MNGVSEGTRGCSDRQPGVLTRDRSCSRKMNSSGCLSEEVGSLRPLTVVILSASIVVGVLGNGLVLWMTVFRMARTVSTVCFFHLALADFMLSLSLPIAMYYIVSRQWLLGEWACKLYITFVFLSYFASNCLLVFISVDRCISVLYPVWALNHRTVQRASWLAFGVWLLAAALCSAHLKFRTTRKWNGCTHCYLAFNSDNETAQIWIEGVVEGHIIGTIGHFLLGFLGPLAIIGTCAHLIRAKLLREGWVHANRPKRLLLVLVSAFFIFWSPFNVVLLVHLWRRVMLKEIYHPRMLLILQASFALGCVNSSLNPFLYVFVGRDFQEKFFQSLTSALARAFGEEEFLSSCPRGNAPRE
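Luminescent readout of beta-Gal complementation quantifies ligand-induced beta-arrestin association with GPR32 in CHO-K1 cells; 90 min compound incubation at 37 °C, detection 1 h at room temperature.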
TSG101-PTAP inh = qHTS Validation Assay for Inhibitors of HIV-1 Budding by Blocking the Interaction of PTAP/TSG101: Sytravon Library Screen | Fluorescence polarization, FITC-PTAP peptide/Tsg101, 20 min | Potency, µM (series often up to 115 µM), hits mostly inhibitors | 44,000 tested, under 10 active | Tumor susceptibility gene 101 protein (Homo sapiens), Q99816; also: potency is read from the fitted curve at half-maximal effect; 0% is about no effect
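qHTS FP binding, 20 min r.t.: 10 uM Tsg101 domain + 50 nM FITC-PTAP peptide, pH 7.5 HEPES buffer with TCEP and EDTA.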
GALK inhibitor = qHTS Assay for Inhibitors of Human Galactokinase (GALK): NCGC Sytravon Library Screen. 44,000 tested, under 10 active. recombinant GALK, Kinase-Glo ATP luminescence, 1 h. Potency, µM (top dose mostly 57.5 µM), without a hit: at the top dose activity, negative = inhibition, usual class: inhibitors;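 also: plate controls were full GALK reaction for no effect and reaction lacking GALK for full effect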
Target sequence (P51570 whole entry, looked up): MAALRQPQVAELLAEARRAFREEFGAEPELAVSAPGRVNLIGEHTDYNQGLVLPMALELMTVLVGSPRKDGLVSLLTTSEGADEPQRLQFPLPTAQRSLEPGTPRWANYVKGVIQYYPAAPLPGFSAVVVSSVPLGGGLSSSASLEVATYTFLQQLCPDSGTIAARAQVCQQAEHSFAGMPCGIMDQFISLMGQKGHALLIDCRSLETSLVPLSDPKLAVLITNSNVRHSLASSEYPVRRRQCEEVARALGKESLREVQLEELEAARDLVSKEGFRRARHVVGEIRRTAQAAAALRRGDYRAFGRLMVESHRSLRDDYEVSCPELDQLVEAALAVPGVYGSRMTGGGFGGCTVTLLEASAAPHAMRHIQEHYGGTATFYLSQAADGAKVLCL
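Luminescent ATP-depletion readout (Kinase-Glo Plus, 10 min) after 1 h RT reaction of 5 nM GALK, 35 uM ATP, 100 uM galactose, pH 8.0 HEPES buffer. Decreased kinase activity scored as inhibition.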
B2AR arrestin ag = qHTS assay of beta-arrestin-biased ligands of beta2-adrenergic receptor: NCGC Sytravon Library Screen | Beta-2 adrenergic receptor (Homo sapiens), P07550 | HTLA Tango cells, beta-arrestin recruitment, luciferase luminescence, 18 h | Potency, µM (titrated, usually from 46.1 µM), usual class: activators | 44,000 tested, under 10 active;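 also: potency is read from the fitted curve at half-maximal effect; 0% = DMSO and full agonism = EC100 isoproterenol or metaproterenol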
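Tango cells expressing recombinant beta2-AR and beta-arrestin were treated with compounds (up to 46 microM titration) in DMEM with 1% FBS for 18 hr at 37 degrees C. Beta-arrestin recruitment drove tTA-dependent luciferase, read by luminescence; curves were fitted and classed.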
NTMT1 inhibitor = Primary qHTS for Inhibitors of N-terminal methyltransferase 1 (NTMT1): MTaseGlo Assay; AID 1645870, 2021; 2.5% of 59,000 active; Potency, µM (titrated, usually from 114 µM), for inactives: at the highest dose activity change, negative = inhibition, most hits filed as inhibitors; NTMT1 MTase-Glo SAH luminescence, purified enzyme;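 also: potency is read from the fitted curve at half-maximal effect; plate controls were DMSO vehicle for no effect and no enzyme for full effect; nearly all actives have a fitted effect of over 65% in size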
GALC G270D up = A Novel Cell-Based Assay to Identify Small Molecules for B -Galactocerebrosidase; Potency, µM (titrated, usually from 57.5 µM), actives largely listed as activators; AID 1159614, 2016; 0.1% of 45,000 active; 145M-Twi-hGALC-G270D cells (Twitcher mouse brain line with human GALC G270D), HMU-beta-Gal fluorescence, 48 h; also: potency is read from the fitted curve at half-maximal effect; 0% is about no effect; nearly all actives have a fitted effect of over 65% in size
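Fluorescence readout: HMU-β-gal cleavage by mutant GALC (0.1 mM final, citrate/phosphate pH 5.2 with 1 mg/mL taurocholate), stopped with carbonate/bicarbonate plus Triton X-100. Cells: murine Twitcher 145M-Twi expressing human G270D GALC; qHTS for activators.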
* = called active by the depositor; i = inactive; ? = inconclusive; nt = no result shown; [ ] = remark or other dose. Unless noted, calls follow the shape of the dose curve; as a rule, active = well fitted curve in the direction sought with a large enough effect; inconclusive = small, poorly fitted or top-dose-only effect, or another doubt; inactive = no such curve, though single readings can be large; an effect the other way counts as inactive or inconclusive.

SMILES | GPR32 ag | TSG101-PTAP inh | GALK inhibitor | B2AR arrestin ag | NTMT1 inhibitor | GALC G270D up
Cc1cccc(NC(=O)c2sc3nc(-c4cc5ccc(O)cc5oc4=O)[nH]c(=O)c3c2C)c1 | 1.9 | i | 2.5% | i | 7.08µM* | i
CC1=C(C(=O)Nc2nc3ccccc3s2)C2(CCCC2)N=C(Nc2nc3ccccc3o2)N1 | nt | nt | nt | nt | 2.1%[57.5 µM] | nt
COc1cccc(CNC(=O)c2cc3ccc4cccnc4c3[nH]2)c1 | 12.2 | i | -0.1% | i | -3.0% | i
Cc1cccc(N2CCN(C(=O)CCCn3c(=O)[nH]c4ccsc4c3=O)CC2)c1C | 19.0 | i | 4.9% | i | 0.7% | i
CCCCNc1ncc(C(=O)NCc2ccc(-n3ccnc3)cc2)c(NC2CCC(O)CC2)n1 (stereo not drawn) | nt | nt | nt | nt | 6.8%[57.5 µM] | nt
CSc1ncc(C(=O)Nc2ccccc2C(F)(F)F)c(-c2ccccc2)n1 | ? | i | -2.7% | i | 89.1µM* | i
O=C(c1ccc(F)cc1)N1CCC(c2nc3ccccc3s2)CC1 | 63.6* | i | -4.8% | i | -3.0% | i
Nc1ncnc2c1ncn2[C@@H]1O[C@@H](CO)[C@H](O)[C@H]1O | nt | nt | nt | nt | -27.0%[57.5 µM] | nt
Cc1ccc(-n2ncc3c(NCC(C)C)ncnc32)c(C)c1 | 62.3* | i | -0.7% | i | 4.1% | i
COc1ccc([C@H]2OC[C@H]3[C@@H]2CO[C@@H]3c2ccc(O[C@@H]3O[C@H](CO)C(O)[C@H](O)[C@H]3O)c(OC)c2)cc1OC (stereo partly drawn) | nt | nt | nt | nt | 23.0%[29.8 µM] | nt
CC(=O)Nc1ccc2nc(SCCOc3ccccc3Cl)sc2c1 | 69.4* | i | 1.2% | i | 22.5% | i
O=C(Nc1cccc(F)c1)c1ccc(-c2ccccc2)s1 | 68.3* | i | 7.2% | i | 2.6% | i
CC(C)C(O)(CO)CCO[C@@H]1O[C@H](CO[C@H]2OC[C@](O)(CO)[C@H]2O)[C@@H](O)[C@H](O)[C@H]1O (stereo partly drawn) | nt | nt | nt | nt | 3.2%[29.8 µM] | nt
O=C(Cc1ccc(F)cc1)NCCc1csc(-c2cccc(F)c2)n1 | 103.3* | i | 1.5% | i | 9.0% | i
CC(C)c1ccc(C2=CC(c3cccc(Cl)c3)n3c(nc4ccccc43)N2)cc1 (stereo not drawn) | 47.1 | i | -1.2% | i | 3.2% | i
CCOc1ccc(NS(=O)(=O)c2ccc(NC(=O)N3CCCC3)cc2)cc1 | 64.7* | i | -0.2% | i | 13.9% | i
Nc1ncnc2nc(-c3ccc(N4CCOCC4)nc3)cc(-c3cccc(Br)c3)c12 | 3.5 | nt | nt | nt | 1.12µM* | nt
CC1=C(C(=O)OC2CCCC2)C(c2ccccc2Cl)CC(=O)N1 (stereo not drawn) | -21.3 | i | 2.3% | i | ? | i
C=CC(=O)N1CCC[C@H](n2c(=O)n(-c3ccc(Oc4ccccc4)cc3)c3c(N)ncnc32)C1 | nt | nt | nt | nt | 89.1µM* | nt
OC[C@H]1O[C@@H](n2cnc3c(=S)nc[nH]c32)[C@H](O)[C@@H]1O | -86.9 | nt | nt | nt | 5.62µM* | i
Cc1ccc(S(=O)(=O)NCC(=O)Nc2nc(-c3ccccc3)cs2)cc1 | nt | nt | nt | nt | -7.4%[57.5 µM] | nt
CC(O)C(O)/C=C/C=C/C(=O)O[C@@H]1C=C2COC(=O)[C@]2(O)[C@@]2(C)CCCC(C)(C)C12 (stereo partly drawn) | nt | nt | nt | nt | 1.2%[29.8 µM] | nt
Cc1ccc(Cl)cc1N1CCN(CCNC(=O)Nc2ccc(Cl)cc2)CC1 | 84.1* | i | 2.7% | i | 5.5% | i
CSc1ccccc1-c1ccc(Nc2nc(-c3ccncc3)nc3ccccc23)cc1F | nt | nt | nt | nt | -0.9%[57.5 µM] | nt
CCOC(=O)c1c(C)[nH]c(C)c1S(=O)(=O)N1CCC(C(=O)Nc2cc(C)ccn2)CC1 | -1.7 | i | 0.4% | i | -5.5% | i
SMILES | GPR32 ag | TSG101-PTAP inh | GALK inhibitor | B2AR arrestin ag | NTMT1 inhibitor | GALC G270D up
CC(=O)O[C@H]1CC(C)(C)CC2[C@]13CO[C@@]21CCC2[C@@]4(C)CC[C@H](O[C@@H]5OC[C@H](O[C@@H]6O[C@H](CO)[C@@H](O)[C@H](O)[C@H]6O[C@@H]6OC[C@@H](O[C@@H]7O[C@H](CO)[C@@H](O)[C@H](O)[C@H]7O)[C@H](O)[C@H]6O)[C@H](O)[C@H]5O[C@@H]5O[C@H](CO)[C@@H](O)[C@H](O)[C@H]5O)[C@@](C)(CO)C4CC[C@@]2(C)[C@]1(C)C[C@H]3O (stereo partly drawn) | nt | nt | nt | nt | 8.4%[6.45 µM] | nt
O=C(Cc1ccc(Cl)cc1)NCCc1csc2nc(-c3ccccc3F)nn12 | 120.9* | i | 0.0% | i | 10.6% | i
CCOc1ccccc1C(=O)Nc1ccc(-n2nncc2-c2ccccc2)cc1 | -13.0 | i | 0.1% | i | 6.3% | i
Cc1cc(N[S+](=O)([O-])c2cc3c(cc2Cl)CCC(=O)N3)ccc1Cl | nt | nt | nt | nt | 10.3% | nt
O=C(COc1cccc(Cl)c1)N1CCC(c2nc3ccccc3s2)CC1 | 71.6* | i | 0.0% | i | -0.6% | i
CCOC(=O)c1c(-c2ccccc2)oc2ccc(OCc3cccc(Br)c3)cc12 | -13.6 | i | 0.1% | i | 17.6% | i
CC1=NN(c2ccc(C(=O)O)cc2)C(=O)/C1=C/c1ccc(-c2cc(C)c(C)cc2[N+](=O)[O-])o1 | nt | nt | nt | nt | 50.1µM* | nt
Cc1cc(C)c2c(=O)cc(CSc3nnc(-c4ccccc4)n3C)[nH]c2c1 | 60.7* | i | 1.3% | i | 1.8% | i
C=C1CCC2C(OC(=O)C2(O)COC(C)=O)C2C(=C)C(O)CC12 (stereo not drawn) | nt | nt | nt | nt | 8.7%[29.8 µM] | nt
Cc1ccc(CNS(=O)(=O)c2cc3c(cc2Cl)NC(=O)CO3)o1 | -7.9 | i | ? | i | 89.1µM* | i
O=C(Nc1ccc(-n2cncn2)c(F)c1)Nc1nnc(-c2ccncc2)s1 | nt | nt | nt | nt | 0.0%[57.5 µM] | nt
O=C1NC(=O)/C(=C/c2ccc3c(c2)OC(F)(F)O3)S1 | 24.4 | nt | nt | nt | -1.1%[57.5 µM] | nt
